The list shows a part of the results. The true hit rate is not given.

First the molecules themselves.
B1: VH:VL chains; a variant is named by its letters at X, in order (parent)
chain 1: QVQLVQSGAEVKKPGASVKVSCKASGYTFTDYXMHWVRQAPGQGLEWMGXVNPNXXXTTYNQKFEGRVTMTTDTSTSTAYMELRSLRSDDTAVYYCARXNXLDXWGQGTTVTVSS
chain 2: DIQMTQSPSSLSASVGDRVTITCSVSSSVSSIYLHWYQQKPGKAPKLLIYSTSNLASGVPSRFSGSGSGTDFTLTISSLQPEDFATYYCQVYSGYPLTFGGGTKVEIK

In the assay the parent is B1. Kind of assay: yeast display scFab, FACS + sequencing. The following applies: with MET. In short, it runs like this:
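For FACS, yeast displaying a heavy-chain CDR mutant scFab library were labelled with 1 nM HGFR-Fc and anti-Myc (PBSB, 1% milk, 3 h, room temperature), and the top 50% antigen-positive cells were gated. Input and round-3 sorted populations were deep sequenced in two replicates. The binding call was positive for sequences occurring in both antigen-positive samples and negative for sequences occurring only in input.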
Regarding VATGDDWV, the antigen binding call is listed as “no binding”.

SKGRSDVS: the antigen binding call was “no binding”.

On to DRAGDAVD, for which the antigen binding call was “no binding”.

With YRAGTAVS, the antigen binding call is on record as “binds”.

In the case of DRAGDAVS, the antigen binding call is “no binding”.

As for YRAGTAVD, the antigen binding call was “binds”.

Turning to SAARDFWV, the antigen binding call is reported as “no binding”.

For the variant DKEGGDLA, the antigen binding call is listed as “no binding”.

As to YRKGSSVD, the antigen binding call was “binds”.

In the case of YRKGASVD, the antigen binding call is on record as “binds”.

ATGGDDGF: the antigen binding call was “no binding”.

As to DTTGSDWA, the antigen binding call is “no binding”.

Regarding YRKGASAF, the antigen binding call is listed as “binds”.

In the case of DERRSSAF, the antigen binding call is on record as “no binding”.

As to VRRRGSAF, the antigen binding call was “binds”.

For SERRSSAF, the antigen binding call was “no binding”.

Turning to YRRGGAAF, the antigen binding call was “binds”.

On to YERRSSAF, for which the antigen binding call was “binds”.

Turning to DGGRGDAF, the antigen binding call was “no binding”.

With DGTGGSGA chain 1 R67H, the antigen binding call is “no binding”.

As to FRRRDAAF, the antigen binding call is given as “no binding”.

Regarding YRRRGSAF, the antigen binding call was “binds”.

Consider VRRRGSLF, for which the antigen binding call is “binds”.

With YRRRGAAF, the antigen binding call was “binds”.

Take DKGEGDGA: the antigen binding call was “no binding”.

Regarding SKAGSDVA, the antigen binding call is “no binding”.

Turning to DRGRDAWF, the antigen binding call is listed as “no binding”.

For the variant FRTGSAWF, the antigen binding call was “no binding”.

Turning to YRGRSAWF, the antigen binding call was “binds”.

As to FRGRGAWF, the antigen binding call is recorded as “binds”.

On to YKGRGFWA, for which the antigen binding call is on record as “no binding”.

As to YRTRGAWF, the antigen binding call was “binds”.

Take YRGRGFWF: the antigen binding call is “binds”.

With YAGGDDAA, the antigen binding call is reported as “no binding”.

As to VEAGTAVA, the antigen binding call was “no binding”.

Regarding YRGRGAVF, the antigen binding call is recorded as “binds”.

Turning to YAGRGDVF, the antigen binding call was “no binding”.

In the case of YEGTGAVF, the antigen binding call was “no binding”.

Regarding YRGRGAWF, the antigen binding call is reported as “binds”.

For the variant VAREDDWA, the antigen binding call is given as “no binding”.

For the variant YKRGSSVD, the antigen binding call is recorded as “binds”.

With VKRGSFVD, the antigen binding call is “no binding”.

With VATTDSVD, the antigen binding call is reported as “no binding”.

On to VARGGSVD, for which the antigen binding call was “no binding”.

As to VKRGSSVD, the antigen binding call is “binds”.

As to YTRGASLD, the antigen binding call is “no binding”.

Consider DATTDSVD, for which the antigen binding call was “no binding”.

For the variant YTEEAAVD, the antigen binding call is recorded as “binds”.

For the variant AATTDSVD, the antigen binding call is “binds”.

For YTKTSSVD, the antigen binding call is “no binding”.

Consider YTRKSSVD, for which the antigen binding call is on record as “no binding”.

Consider DAGGGDWD, for which the antigen binding call is “no binding”.

In the case of DAGGADVY, the antigen binding call is listed as “no binding”.

With YATAADWD, the antigen binding call is listed as “no binding”.

In the case of ATRTDDVF, the antigen binding call is listed as “no binding”.

DEGEDAGA: the antigen binding call was “no binding”.

Consider SEEGSDAS, for which the antigen binding call is “no binding”.

As to YKRGSAVD, the antigen binding call is on record as “binds”.

Take YKTGDSVD: the antigen binding call is “binds”.

YKRRDSVD: the antigen binding call is listed as “binds”.

For the variant YKRGSFVD, the antigen binding call is listed as “no binding”.

On to YARGTAVD, for which the antigen binding call is “no binding”.

Take DGGTNSSA: the antigen binding call is “no binding”.

For the variant DEGGTALA, the antigen binding call is “no binding”.

As to SEGTGSGD, the antigen binding call is on record as “no binding”.

In the case of FGGEGDGA, the antigen binding call was “no binding”.

Regarding YKRGGSWD, the antigen binding call was “binds”.

For the variant YKTGDSWV, the antigen binding call was “no binding”.

For the variant VKRATSWD, the antigen binding call is reported as “no binding”.

For the variant YKRGSSWD, the antigen binding call was “binds”.

With YKTGSSWD, the antigen binding call is “binds”.

Take DGARNFGV: the antigen binding call was “no binding”.

DTGANDWV: the antigen binding call is recorded as “no binding”.

As for DATGGAAA, the antigen binding call is “no binding”.

As for SAGGGAWV, the antigen binding call is given as “no binding”.

In the case of SKAENAWV, the antigen binding call is “no binding”.

In the case of SKGGSAWD, the antigen binding call is listed as “no binding”.

As to SRGRGAWD, the antigen binding call was “binds”.

In the case of SAGRGDWD, the antigen binding call is recorded as “no binding”.

Take SKGRGAWV: the antigen binding call is “binds”.

Take SRGRGSWD: the antigen binding call is listed as “binds”.

On to SRGANAWD, for which the antigen binding call is given as “no binding”.

Take SKGRGAWD: the antigen binding call is given as “binds”.

Turning to DRGRDDLV, the antigen binding call was “no binding”.

As to AATTDDAV, the antigen binding call was “no binding”.

Regarding SGRGNAAD, the antigen binding call is “no binding”.

As for ATTKSDGV, the antigen binding call is given as “no binding”.

For the variant VEGGTDVA, the antigen binding call is on record as “no binding”.

Regarding DAGTGSGA, the antigen binding call is “no binding”.

YRRRGDVV: the antigen binding call is on record as “binds”.

On to SREGGVVV, for which the antigen binding call is listed as “no binding”.

For the variant YERRNDVV, the antigen binding call is “binds”.

Consider YEGGTDVV, for which the antigen binding call is “no binding”.

In the case of YTRGADVV, the antigen binding call is listed as “no binding”.

On to YEGTGDVV, for which the antigen binding call is “no binding”.

YRARGVVV: the antigen binding call is reported as “no binding”.

As to YRRRGYVV, the antigen binding call was “binds”.

For the variant YRRRGVVV, the antigen binding call was “binds”.

For SGGRDSGV, the antigen binding call is listed as “no binding”.

For AARADDSA, the antigen binding call was “no binding”.

Consider YRAEGYVV, for which the antigen binding call is recorded as “binds”.

For VGGGAAGV, the antigen binding call is reported as “no binding”.

For the variant YRGRGFSA, the antigen binding call was “binds”.

YRGRGVSD: the antigen binding call is “binds”.

For the variant FRGRGFSA, the antigen binding call is reported as “no binding”.
